Source: article PMC13494018

B1: design_615_ab801fab-270b-4f6a-b2b5-83c165df418c_1818_dldesign_0_cycle1_af2pred (protein)
chain: DPRAAASQALAAATADALLARLGELAGADVADRLRALLAGDAASKAEAARLARALAEEWRARNPAAAAALYGIAVLAESLAA
B2: design_615_ab801fab-270b-4f6a-b2b5-83c165df418c_1854_dldesign_0_cycle1_af2pred (protein)
chain: LRERAESNLAFAQTALEAAKQAKAAGAPQSLVQGLANIAERAAQLAIEEAAKDPALAPLAEEAKKVAEEAKKVAA
B3: design_615_ab801fab-270b-4f6a-b2b5-83c165df418c_1881_dldesign_0_cycle1_af2pred (protein)
chain: ALAAELAREALRAEAERIAAAKLAEAKAGTPETAQAQAAYLVSLAEEHPETAGIYLGAAAQIHAVLIAKTA
B4: design_615_ab801fab-270b-4f6a-b2b5-83c165df418c_1933_dldesign_0_cycle1_af2pred (protein)
chain: ALQGALRSAAALLRNAAESEDPESREKLLDVAADLAAYAATLDPAAGAALAAAVEEARREGPEGARRAAELAAALAAA
B5: design_615_ab801fab-270b-4f6a-b2b5-83c165df418c_2088_dldesign_0_cycle1_af2pred (protein)
chain: DTERKLALLQEAIVKLTEALAAYNTDPATGRALAREAAELLKEAGLEEAAELARKAAEDPENGFEYARRALGLVTKAYIELSR
B6: design_615_ab801fab-270b-4f6a-b2b5-83c165df418c_2173_dldesign_0_cycle1_af2pred (protein)
chain: LTPEEKQKLIEEGTELRNKGAALANQAMLAAAAGDKATAKELMAKAKEYFDKAIELYEKAGDEKKAESVKKLKDTLTSAFEAQLAA
B7: design_615_ab801fab-270b-4f6a-b2b5-83c165df418c_2317_dldesign_0_cycle1_af2pred (protein)
chain: GAARMAAAGAQAAALAAELPAAVDPMLEGILNPETREAHEAEARAIARALDPENAEELWARVLRAAMGLLLAQGLARA
B8: design_615_ab801fab-270b-4f6a-b2b5-83c165df418c_2322_dldesign_0_cycle1_af2pred (protein)
chain: AQAEVKAKAEKLIEELIKASSEVVAAAAKAGDGESAVEANKAASEAIKKIKAAAKAGDLEAAKKAAEEGMKKLKELKAKVEAK
B9: design_615_ab801fab-270b-4f6a-b2b5-83c165df418c_2359_dldesign_0_cycle1_af2pred (protein)
chain: MEEDVALLRDIARLGRESLERARAGTAAEAERALADFTAAADAAIARLAPGEGAALLAANMRARFAAEMRAVAAAKAA
B10: design_615_ab801fab-270b-4f6a-b2b5-83c165df418c_2413_dldesign_0_cycle1_af2pred (protein)
chain: AAAALAAEALALREKGVAAAKAGRYALARNYFLQALITAGASPATIQAVVRALAAGAADPSTAPAAVAHADATVTAAAAAVAAA
B11: design_615_ab801fab-270b-4f6a-b2b5-83c165df418c_2427_dldesign_0_cycle1_af2pred (protein)
chain: AMEAAKAAAKAAAAAAAAAGLTDLAAEIAAAAKEAEETGIEGANRLMGLAARYAVQHPALNAAMSALIEAAGAYIAEAA
B12: design_615_ab801fab-270b-4f6a-b2b5-83c165df418c_2473_dldesign_0_cycle1_af2pred (protein)
chain: SPEALTAAVRAEGDALLAEAEATAAADPEAGKAAYEAAIRRLLGLAARLLQESPAAAQAALDRAVELAAKLEEL
B13: design_615_ab801fab-270b-4f6a-b2b5-83c165df418c_2495_dldesign_0_cycle1_af2pred (protein)
chain: GEAEAKFAEALALLDRAEELAKGGDAAQLAEASALLTQAIELATQVSPEKRAEISRRAAEISKRLLAQLAA
B14: design_615_ab801fab-270b-4f6a-b2b5-83c165df418c_2496_dldesign_0_cycle1_af2pred (protein)
chain: GEKEELIKKAEEKAAKAKEYEAKAKAAAADPAKAVEYYNKALYLYLEAAKLASKADPELAKKYSDEANKVAKKAIEAAKAA
B15: design_616_e8336982-fa4d-4d7c-b06f-9007953e1994_26_dldesign_0_cycle1_af2pred (protein)
chain: SLEEAAAQAQALVDQATALGAQDYASASQGIALLAEAAKLVEEAGLPPETAAAIMAAINAALATVSKNAAAFVAA
B16: design_616_e8336982-fa4d-4d7c-b06f-9007953e1994_74_dldesign_0_cycle1_af2pred (protein)
chain: EKEAQEKREKAKKLIEEIKKLAKEVAANPAISGMLNQLAKAAETAAANSSPEQGLKNAEKWLEIGKEAAKTAAA
B17: design_616_e8336982-fa4d-4d7c-b06f-9007953e1994_173_dldesign_0_cycle1_af2pred (protein)
chain: MEEKSKELKKKLEEAKKIAKEDPEKGAELAAEAAKEAAEAGDFGSAGEAIVLIAKMGTPKASRELAEASRYLIAAIRAA
B18: design_616_e8336982-fa4d-4d7c-b06f-9007953e1994_177_dldesign_0_cycle1_af2pred (protein)
chain: AGQATYNAAKAMAKSAAAMYLAGKYEDAEKVYQVAVDLAQSLIADPASKAQGEKALAYAKETYAKAKAEAEKKAA
B19: design_616_e8336982-fa4d-4d7c-b06f-9007953e1994_328_dldesign_0_cycle1_af2pred (protein)
chain: NANLQAAKVALASAEATLKHADAGVAAGTISPESAKKLYELAATLAKDAAEYAKKAGDAELAKKAEELAKEAKAKAEEMAAKAAA
B20: design_616_e8336982-fa4d-4d7c-b06f-9007953e1994_361_dldesign_0_cycle1_af2pred (protein)
chain: AAAQAKALAAQAKAAIESGSLSPGEVARLAVKAGAYAMAAANADPSIAAEMQALAQDLFAKVDEYIAKVAA
B21: design_616_e8336982-fa4d-4d7c-b06f-9007953e1994_392_dldesign_0_cycle1_af2pred (protein)
chain: AEAYQKALATAEKLLAQGQAGLADPSNAEALEKGAQGYFLLAALYPEKREEYVAKGEALYKKAEEARAAQAA
B22: design_616_e8336982-fa4d-4d7c-b06f-9007953e1994_396_dldesign_0_cycle1_af2pred (protein)
chain: GMAELLAELREAEARTTALELMFQAGKNIHPGVAAQGLEAARRLRELAERVADAISPEERARYLAAAERTEELAA
B23: design_616_e8336982-fa4d-4d7c-b06f-9007953e1994_502_dldesign_0_cycle1_af2pred (protein)
chain: MTPEQLAAMERSVARIAEAGARAPTEEEFESAMTAALALAESFGRKAGAPELATARAREIVAKYRARRLA
B24: design_616_e8336982-fa4d-4d7c-b06f-9007953e1994_528_dldesign_0_cycle1_af2pred (protein)
chain: SLLEAALAELRARFEAAKTATPAEAAALVRAAQGTLLTAAAQAGAPLEAMAAVSRVLGAAAETAATAPPEERAAALDAALAEVAALLA
B25: design_616_e8336982-fa4d-4d7c-b06f-9007953e1994_543_dldesign_0_cycle1_af2pred (protein)
chain: MEEAIAELNKAFAALNAAARTTDAATAQENAKKAIEYAKAAAKAAGEAMAPAAKGIIEQAKEVAAAKAALAA
B26: design_616_e8336982-fa4d-4d7c-b06f-9007953e1994_576_dldesign_0_cycle1_af2pred (protein)
chain: SPALELTKRVAEAMAAQARRAAEEDPALGRAQFENALQIAKQFNPEQGALFRAILEATRAEVEAALAAAA
B27: design_616_e8336982-fa4d-4d7c-b06f-9007953e1994_606_dldesign_0_cycle1_af2pred (protein)
chain: SPLAQAQADLLRRTLAALRRSVERAEELAREDPEAGAARLRALAQSAEVVLEAARGLAAQDPALGAETVAAAREVLERAREAEERAR
B28: design_616_e8336982-fa4d-4d7c-b06f-9007953e1994_632_dldesign_0_cycle1_af2pred (protein)
chain: AAADTEKFKKATEHALKAVELAKEGKLEEAEKEAKKAEEEAKKIKDPVTKAGALALAKAARQVIESKAKE
B29: design_616_e8336982-fa4d-4d7c-b06f-9007953e1994_692_dldesign_0_cycle1_af2pred (protein)
chain: MSEAERLAARGLALARHAALLVGLAVGPEEARRLYAAVAAAAADPAALIEVTTEVLELAKEKAALVPQALTTAREALELLTRARELA
B30: design_616_e8336982-fa4d-4d7c-b06f-9007953e1994_719_dldesign_0_cycle1_af2pred (protein)
chain: PTPVEVAEAAAQATIKTAKRQVEEAKRLLKEGKAEEALRLAESAIQNAEIAKDLAENNPEKKEELKKQAEEVKKEAEEVKEEAEKKL
B31: design_616_e8336982-fa4d-4d7c-b06f-9007953e1994_756_dldesign_0_cycle1_af2pred (protein)
chain: SQAALDAAYNSAKAFAESAKRAAEKGDVQAAEAAYKSAKLAAESAKVIGAAAGEEAKKVAEKAEKIAEEAKKLVEKLKKEA
B32: design_616_e8336982-fa4d-4d7c-b06f-9007953e1994_767_dldesign_0_cycle1_af2pred (protein)
chain: AAAREAAVEAAKKQLEELKKKAEELLAYLKANPAASPEEKQKVLEESTKIISQASELAEAYPEVAEQAREAMSAAAKAAILAQKLL
B33: design_616_e8336982-fa4d-4d7c-b06f-9007953e1994_787_dldesign_0_cycle1_af2pred (protein)
chain: VAAAISAATSTAVELLRAAAGATPEQRAEAHALAAEVNRAAVAAAADPSALPATRAELERARARLEAVRAALA
B34: design_616_e8336982-fa4d-4d7c-b06f-9007953e1994_824_dldesign_0_cycle1_af2pred (protein)
chain: DDLERGRELAEEVARVIREGTPEEAKRAIEEAAERLAELSAGAALLAGSLMVREAAKVPGGEELTAHIRAELLRVLRAKIAAA
B35: design_616_e8336982-fa4d-4d7c-b06f-9007953e1994_1040_dldesign_0_cycle1_af2pred (protein)
chain: MEEVLREVERQAESVEKLAQAVIDLAQNDPEAQAKAKELAEKAREARERALEEPETAEEQLKRLQELFEEARRLAAETSRRAIAAA
B36: design_616_e8336982-fa4d-4d7c-b06f-9007953e1994_1055_dldesign_0_cycle1_af2pred (protein)
chain: GAAEEARKKAEEALKKIEELKEKAKADPANAGAYALEAVKTAAEASRALREADPALEEEIDRLRQAAAEAIRAALATQTA
B37: design_616_e8336982-fa4d-4d7c-b06f-9007953e1994_1084_dldesign_0_cycle1_af2pred (protein)
chain: MTVDERLWETTEKLVELIEQVAASAPAFPKEGAIRTIKGLAANAKLAAEAALKAGASPEVTKAAAEKVEKAAKAALAKVE
B38: design_616_e8336982-fa4d-4d7c-b06f-9007953e1994_1142_dldesign_0_cycle1_af2pred (protein)
chain: SAKAEAAKKEYEKAKKAAEEAKKVAKAAGDEAGAAAAKALEKSAENALRNGNLEMVKQVKEIAEAEKEIAEKKLK

These binders were tested against CD276, Q5ZPR3.
Sequence of CD276, Q5ZPR3 (Q5ZPR3 whole entry): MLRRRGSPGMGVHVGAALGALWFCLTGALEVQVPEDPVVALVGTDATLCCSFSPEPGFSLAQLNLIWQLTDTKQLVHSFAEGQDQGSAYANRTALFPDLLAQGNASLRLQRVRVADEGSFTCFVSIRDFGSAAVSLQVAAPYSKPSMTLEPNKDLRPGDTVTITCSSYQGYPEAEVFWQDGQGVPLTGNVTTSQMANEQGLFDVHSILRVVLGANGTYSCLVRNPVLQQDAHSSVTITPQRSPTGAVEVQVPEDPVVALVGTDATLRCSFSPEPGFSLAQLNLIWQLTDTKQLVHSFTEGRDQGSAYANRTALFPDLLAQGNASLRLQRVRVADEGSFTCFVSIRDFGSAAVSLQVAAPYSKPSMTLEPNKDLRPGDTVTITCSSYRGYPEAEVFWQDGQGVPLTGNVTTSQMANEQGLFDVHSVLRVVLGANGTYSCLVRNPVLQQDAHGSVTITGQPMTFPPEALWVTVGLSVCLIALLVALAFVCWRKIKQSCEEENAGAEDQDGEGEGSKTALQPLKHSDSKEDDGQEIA

| Binder | binding in a display sort |
| --- | --- |
| B1 | not found (inactive) |
| B2 | not found (inactive) |
| B3 | not found (inactive) |
| B4 | not found (inactive) |
| B5 | not found (inactive) |
| B6 | not found (inactive) |
| B7 | not found (inactive) |
| B8 | not found (inactive) |
| B9 | not found (inactive) |
| B10 | not found (inactive) |
| B11 | not found (inactive) |
| B12 | not found (inactive) |
| B13 | not found (inactive) |
| B14 | not found (inactive) |
| B15 | not found (inactive) |
| B16 | not found (inactive) |
| B17 | not found (inactive) |
| B18 | not found (inactive) |
| B19 | not found (inactive) |

| Binder | binding in a display sort |
| --- | --- |
| B20 | not found (inactive) |
| B21 | not found (inactive) |
| B22 | not found (inactive) |
| B23 | not found (inactive) |
| B24 | not found (inactive) |
| B25 | not found (inactive) |
| B26 | not found (inactive) |
| B27 | binds (active) |
| B28 | not found (inactive) |
| B29 | not found (inactive) |
| B30 | not found (inactive) |
| B31 | not found (inactive) |
| B32 | not found (inactive) |
| B33 | not found (inactive) |
| B34 | not found (inactive) |
| B35 | not found (inactive) |
| B36 | not found (inactive) |
| B37 | not found (inactive) |
| B38 | not found (inactive) |
